# Assay results as given in PubChem BioAssay AID602429 (Sanford-Burnham Center for Chemical Genomics, 2012).
# Screen size: about 360,000 compounds; about 1,200 (0.33%) were called active. The full list was thinned out, with actives kept by preference. A number with no mark means an inactive call. Rule as the data show it: active = inhibition above about 37%; inactive = the rest.
# Biological target: Small ubiquitin-related modifier 1 (Homo sapiens) (UniProt P63165)
# Assay: SUMO1 binding to interaction partners, disruption – biochemical, uHTS, primary screen (AID 602429)
# Conditions: SUMO1 binding to a labelled peptide, TR-FRET, 1 h; at 20 µM; hits give high values
# Sequence of Small ubiquitin-related modifier 1 (Homo sapiens) (P63165 whole entry, looked up): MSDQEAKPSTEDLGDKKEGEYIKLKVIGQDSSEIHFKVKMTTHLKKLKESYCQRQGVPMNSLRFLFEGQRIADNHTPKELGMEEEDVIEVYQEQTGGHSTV
row,SMILES,inhibition
1,O=C1NC(=O)C(CCOc2ccccc2)(CCc2ccccc2)C(=O)N1,-4.22%
2,COc1ccc(N2C(=O)/C(=C/c3ccco3)C(=O)NC2=S)cc1,88.7% (active)
3,Cc1nn(Cc2ccccc2Cl)c(Cl)c1C(=O)OC(C(=O)NC(N)=O)C(C)C (stereo not given),-1.52%
4,CC(=O)N(C1=NCCCS1)c1ccccc1F,-2.29%
5,COC(=O)C1=C(c2cc3ccccc3s2)C[C@@H]2CC[C@H]1N2C(=O)NCc1cccc2ccccc12,5.43%
6,COc1cccc(N2C(=O)NC(=O)/C(=C\c3ccc([N+](=O)[O-])s3)C2=O)c1,38.1% (active)
7,CCCn1c(C(=O)c2ccccc2OC)nc2ccccc21,-1.49%
8,C=C(C)C1(CCCC)C(=O)NC(=S)NC1=O,6.06%
9,C[C@H]1CN([C@@H](C)CO)C(=O)CCCn2nncc2CO[C@H]1CN(C)C(=O)Oc1cccc2ccccc12,0.0734%
10,CCCCCn1c(=O)c(C(=O)Nc2c(C)n(C)n(-c3ccccc3)c2=O)c(O)c2ccccc21,4.99%
